Test results taken from PubChem BioAssay (NCI).
This is part of a sample that, as a whole, favours compounds with a hit. Of some 79,000 tested, about 15% had one in any assay. Cut-off read from the data, not from the text of the source: active = growth inhibition above about 70%; inactive = the rest.

Legend:
[1] = NCI Yeast Anticancer Drug Screen. Data for the rad50 strain (AID 155);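 note: 0% = growth of vehicle-only cultures of the same strain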; conditions: S. cerevisiae rad50 strain growth inhibition; at 50.0 µM; active compounds read high
How it was run: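 Growth of the mutant yeast was measured after compound exposure and referenced to vehicle-treated cultures.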

[2] = NCI Yeast Anticancer Drug Screen. Data for the mec2-1 strain (AID 157); conditions: S. cerevisiae mec2-1 strain, at 50.0 µM, active compounds read high
How it was run: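 Cells of the genetically defined mec2-1 yeast strain are incubated with test compound. Inhibition of growth is calculated against vehicle-treated controls.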

[3] = NCI Yeast Anticancer Drug Screen. Data for the sgs1 mgt1 strain (AID 161);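 note: 0% = growth of cultures given vehicle only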; conditions: S. cerevisiae sgs1 mgt1 strain, at 50.0 µM, active compounds read high
How it was run: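 Genetically altered yeast, compound exposure, growth inhibition relative to vehicle.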

[4] = NCI Yeast Anticancer Drug Screen. Data for the cln2 rad14 strain (AID 165);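 note: 0% = growth equal to vehicle treated cultures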; conditions: S. cerevisiae cln2 rad14 strain, at 50.0 µM, active compounds read high
How it was run: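 The screen exposed genetically defined yeast (cln2 rad14) to test compounds and scored growth inhibition relative to vehicle-treated controls.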

[5] = NCI Yeast Anticancer Drug Screen. Data for the bub3 strain (AID 167); conditions: S. cerevisiae bub3 mutant strain, at 50.0 µM, active compounds read high
How it was run: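 Whole-cell yeast assay. The mutant strain was incubated with compounds, and growth inhibition was determined by comparison with vehicle-treated cells.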

[6] = NCI Yeast Anticancer Drug Screen. Data for the mlh1 rad18 strain (AID 175); conditions: S. cerevisiae mlh1 rad18 strain growth inhibition; at 50.0 µM; active compounds read high
How it was run: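 Compound-treated yeast growth, normalised to vehicle controls. Strain bears defined DNA repair mutations.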

Measured: growth inhibition

CC(=O)c1sc(-c2nc(C)c(C(=O)/C=C\c3ccc(/C=C\C(=O)c4sc(-c5nc(C)c(C(C)=O)s5)nc4C)cc3)s2)nc1C
inactive: [1] -19.3% | [2] -13.4% | [3] -8.7% | [4] -11.6% | [5] 3.95% | [6] -14.4%

CN(C)c1ccc(/C(=N\O)C(=O)O)cc1
inactive: [1] -15.2% | [2] -13.3% | [3] -2.2% | [4] -9.1% | [5] 0.1% | [6] 1.55%

CCOC(=O)C1C=NC([N+](=O)[O-])=C1Br (stereo unspecified)
inactive: [1] 0.15% | [2] 24.8% | [3] 13.4% | [4] -4.25% | [5] 18.4% | [6] 9.15%

Cc1nn(C(=O)c2ccncc2)c2c1C(c1cccc([N+](=O)[O-])c1)SC(N)=N2 (stereo unspecified)
inactive: [1] -55.5% | [2] -45.6% | [3] -32.2% | [4] 2.1% | [5] -10.6% | [6] -28.2%

COc1ccc(C2CC(c3ccccc3)=NN2c2ccccc2)cc1 (stereo unspecified)
inactive: [1] 0.75% | [2] -14.4% | [3] 5.85% | [4] -7.55% | [5] 4.85% | [6] 7.95%

O=[N+]([O-])C(/C=C(\Cl)[N+](=O)[O-])=C(N1CCOCC1)N1CCOCC1
inactive: [1] -4.7% | [2] -1.2% | [3] 24.9% | [4] -9.5% | [5] 13.9% | [6] 5.45%

Cc1ccc(S(=O)[O-])cc1.Cc1ccc(S(=O)[O-])cc1.[Zn+2]
inactive: [1] 26.9% | [2] 1.05% | [3] 16% | [4] 14.8% | [5] -1.95% | [6] 0.4%

CCSCCCSCCSCC
inactive: [1] 58.5% | [2] 46.5% | [3] 57.5% | [4] 43.7% | [5] 63.5% | [6] 56%

COc1cc(C2C(C(=O)Nc3ccccc3C)=C(C)NC(C)=C2C(=O)Nc2ccccc2C)ccc1O
inactive: [1] -27.1% | [2] -8.45% | [3] -16.6% | [4] -3.15% | [5] -10.8% | [6] -9.95%

CC(C)(O)C(O)COc1c2c(cc3oc(=O)ccc13)OCO2 (stereo unspecified)
inactive: [1] 26.3% | [2] 3.5% | [3] 18.9% | [4] -1.35% | [5] 31.9% | [6] 25.6%

CCCCC1SCC(=O)N1c1nncs1 (stereo unspecified)
inactive: [1] 6.35% | [2] 24% | [3] 5.4% | [4] -3.8% | [5] 16.7% | [6] -3.2%

CCCCCCCCCCCCCCCCCCc1c(C)cc(C)cc1C
inactive: [1] 3.7% | [2] 23.2% | [3] 3.7% | [4] 33.3% | [5] 3.55% | [6] 4.3%

Cc1ncc([N+](=O)[O-])n1Cc1nncs1
inactive: [1] -9.35% | [2] -11.4% | [3] -7.95% | [4] -31.9% | [5] -19.3% | [6] -14.2%

NC(CCC(=O)O)C(=O)NC(Cc1c[nH]c2ccccc12)C(=O)O (stereo unspecified)
inactive: [1] -12.7% | [2] 12.3% | [3] -5.05% | [4] -23.1% | [5] -22.4% | [6] -24.6%

CC(C)CC(=O)C(C)C(C)C (stereo unspecified)
inactive: [1] 12.4% | [2] -1.85% | [3] 4.25% | [4] -4.25% | [5] 4% | [6] 1.5%

CC12CCC(=O)N1[C@@H](c1ccccc1)[C@@H](c1ccccc1)O2 (stereo partly specified)
inactive: [1] 25.6% | [2] -12.6% | [3] -0.85% | [4] 15.4% | [5] 3.65% | [6] 5.9%

Cc1ccccc1I
inactive: [1] -15.2% | [2] -32.3% | [3] -3.2% | [4] 9% | [5] 0.5% | [6] 9.2%

CC(O)C1CC1 (stereo unspecified)
inactive: [1] -17% | [2] -40.8% | [3] 9.3% | [4] 1.65% | [5] -2.2% | [6] -5.7%

CC(=O)Nc1nc2ncc(CN(C(C)=O)c3ccc(C(=O)O)cc3)nc2c(=O)[nH]1
inactive: [1] -19.3% | [2] -8.6% | [3] -38.1% | [4] -8.65% | [5] -21.1% | [6] -10.2%

CC(=O)OCC1OC(Cl)C(NS(=O)(=O)Cc2ccccc2)C(OC(C)=O)C1OC(C)=O (stereo unspecified)
inactive: [1] 7.6% | [2] 15.7% | [3] 15.7% | [4] 24.6% | [5] 5.35% | [6] 22.4%

CC(=O)C1COC(O)C1C (stereo unspecified)
inactive: [1] -5.45% | [2] -21.9% | [3] -15.2% | [4] 13.4% | [5] -24.6% | [6] 2.05%

CCOC(=O)C1=C(C)N(NC(=O)OC)C2(N)N(NC(=O)OC)C(C)=C(C(=O)OCC)C12C#N (stereo unspecified)
inactive: [1] -13.3% | [2] -3.2% | [3] -7.45% | [4] -5.7% | [5] 2.5% | [6] -18.4%

C=CCNC(=O)C[n+]1cccc(C(=O)NC)c1
inactive: [1] 22.6% | [2] 8.35% | [3] -9.15% | [4] -5.35% | [5] -0.45% | [6] -17.8%

CC(=O)Nc1cc(-c2ccccc2)cc(-c2ccccc2)c1
inactive: [1] 11.6% | [2] 0.4% | [3] -2.55% | [4] 1.5% | [5] 10.7% | [6] 22.4%

CCOC(=O)c1ccc[n+]([O-])c1
inactive: [1] -2.35% | [2] -9.95% | [3] -18.6% | [4] -107% | [5] -13.2% | [6] -10.8%

O=C(O)c1ccccc1[N+](=O)[O-]
inactive: [1] -4.1% | [2] 10.1% | [3] -9.5% | [4] 1.3% | [5] -4.3% | [6] 10.8%

Cc1ccccc1/C=N\N=C\c1ccco1
inactive: [1] -0.5% | [2] -6.5% | [3] -5.25% | [4] -10.7% | [5] 18.1% | [6] 44.6%

OC1(c2ccccc2)CCCN(Cc2ccccc2)C1 (stereo unspecified)
inactive: [1] 3.75% | [2] 7% | [3] 6.6% | [4] -17.4% | [5] 14.6% | [6] 15.8%

CN1CCn2c(Br)ccc2C1=O
inactive: [1] 13.6% | [2] -11.6% | [3] -1.55% | [4] 8.45% | [5] 2.65% | [6] -3.3%

O=C(CC(=O)c1ccc(Cl)s1)C(=O)NC1C2CC3CC(C2)CC1C3 (stereo unspecified)
inactive: [1] -15% | [2] 15.9% | [3] 7.9% | [4] -26.6% | [5] 12.2% | [6] 3.55%

O=C(O)CCc1ccncc1
inactive: [1] 2.25% | [2] 9% | [3] 12.8% | [4] -1.7% | [5] 7.1% | [6] -0.95%

Cn1cc([N+](=O)[O-])cc1C(=O)Nc1cc(C(=O)Nc2ccc(S(=O)(=O)O)c3cc(S(=O)(=O)O)ccc23)n(C)c1
inactive: [1] 2.4% | [2] 21.4% | [3] 14.3% | [4] 17.4% | [5] 20.4% | [6] 11.7%

O=C1/C(=C/c2ccccc2)N=C2Sc3c(nc[nH]c3=O)N12
inactive: [1] 16.5% | [2] -23.8% | [3] -12.4% | [4] -7.25% | [5] 10.4% | [6] -39.2%

Cc1ccc([N+](=O)[O-])c2c(NCCC[N+](C)(C)[O-])ccnc12
inactive: [1] 35.9% | [2] -18.1% | [3] 20.6% | [4] 14.2% | [5] -24.7% | [6] 4.4%

N#CCCBr
inactive: [1] 23.9% | [2] 0.15% | [3] 7.45% | [4] -22.6% | [5] 15.7% | [6] 31.1%

c1ccc(C(c2ccccc2)[n+]2ccccc2)cc1
inactive: [1] 4.5% | [2] -1.3% | [3] -6.1% | [4] -11.2% | [5] -5.5% | [6] -6.25%

COc1ccc(N2C(=O)C3c4[nH]c5ccccc5c4C4CCCCCCCCCC4C3C2=O)cc1 (stereo unspecified)
inactive: [1] -6.15% | [2] -25.9% | [3] 0% | [4] -39.6% | [5] -15.3% | [6] -30.2%

CCCCCC/C(CC(=O)CCC(=O)NCCc1ccccc1)=N\Nc1ccc([N+](=O)[O-])cc1[N+](=O)[O-]
inactive: [1] -0.2% | [2] 14.9% | [3] -35.5% | [4] 34.2% | [5] 11.9% | [6] -1.7%

N/N=C1/C(=O)N(c2ccc(S(N)(=O)=O)cc2)C(=O)C1C(=O)Nc1ccc(S(N)(=O)=O)cc1 (stereo unspecified)
inactive: [1] -4% | [2] 15.6% | [3] -0.9% | [4] 30.6% | [5] 0.25% | [6] 12.1%

NC(N)=NC(N)=NCc1ccccc1
inactive: [1] 5.45% | [2] -2.45% | [3] 4.3% | [4] 12.7% | [5] 1.85% | [6] 0.85%

Cc1ccc(SCC(OCn2cnc3c(Cl)nc(N)nc32)[C@H](C)F)cc1 (stereo partly specified)
inactive: [1] 32.2% | [2] 23.4% | [3] 56.5% | [4] 24.9% | [5] 66% | [6] -50.9%
